For one sequence, binding signal results are on record in article PMC7862700, “An all-to-all approach to the identification of sequence-specific readers for epigenetic DNA modifications on cytosine”.

Holding throughout (test): DAPPL (digital affinity profiling via proximity ligation, sequencing); 10 mM Tris-HCl pH 7.5, 50 mM NaCl, 1 mM DTT, 4% glycerol, room temperature, 30 min; GST-TFs on glutathione beads, 16-mer random dsDNA library, 0.1% formaldehyde crosslink after washing; high values mean tight binding
What all share (conditions): protein: recombinant; tags: N-terminal GST; dsDNA, one strand shown

The target of one assay is T1, FLI1 (Homo sapiens, UniProt Q01543 1-452).
T1 sequence: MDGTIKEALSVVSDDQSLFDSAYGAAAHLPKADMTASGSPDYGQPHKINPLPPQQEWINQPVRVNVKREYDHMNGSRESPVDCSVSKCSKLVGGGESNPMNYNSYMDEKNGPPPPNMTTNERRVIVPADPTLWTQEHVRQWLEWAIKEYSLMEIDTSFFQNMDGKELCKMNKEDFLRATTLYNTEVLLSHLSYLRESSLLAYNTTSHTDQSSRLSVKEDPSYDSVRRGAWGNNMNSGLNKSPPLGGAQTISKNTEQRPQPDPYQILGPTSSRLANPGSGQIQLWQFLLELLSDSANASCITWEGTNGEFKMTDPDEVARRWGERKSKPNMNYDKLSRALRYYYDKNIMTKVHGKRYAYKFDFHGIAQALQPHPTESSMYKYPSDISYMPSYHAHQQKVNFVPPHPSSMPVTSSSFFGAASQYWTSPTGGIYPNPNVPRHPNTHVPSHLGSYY
A digest of the protocol: (§1)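 GST fusions of human transcription factors were expressed in yeast and captured with glutathione beads. Once given DNA barcodes and pooled alongside a tag-only sample, they were incubated for 30 min at room temperature with 200 nmole of a random double-stranded 16-mer DNA library in Tris/NaCl/DTT/glycerol buffer, then washed, crosslinked (0.1% formaldehyde), proximity-ligated, PCR-amplified and sequenced on an Illumina NextSeq500. The binding signal of each hexamer is its read frequency for a factor divided by its frequency for the tag-only sample.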

For a further assay, the target named is T2, ELK1 (Homo sapiens, UniProt P19419 1-428).
T2 sequence: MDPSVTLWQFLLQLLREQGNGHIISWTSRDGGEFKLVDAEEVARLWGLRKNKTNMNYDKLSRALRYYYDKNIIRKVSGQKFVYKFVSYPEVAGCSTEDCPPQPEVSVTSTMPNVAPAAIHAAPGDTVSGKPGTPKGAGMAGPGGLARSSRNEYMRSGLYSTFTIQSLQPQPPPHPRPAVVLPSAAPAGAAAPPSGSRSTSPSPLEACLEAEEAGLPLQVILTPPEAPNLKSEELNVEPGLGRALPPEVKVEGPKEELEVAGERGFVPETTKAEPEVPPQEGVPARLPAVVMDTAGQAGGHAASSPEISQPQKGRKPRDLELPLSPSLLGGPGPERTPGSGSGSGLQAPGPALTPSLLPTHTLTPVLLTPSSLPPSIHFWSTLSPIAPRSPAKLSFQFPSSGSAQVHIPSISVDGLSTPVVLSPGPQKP
A digest of the protocol:
as §1

The target of another assay is T3, GABPA (Homo sapiens, UniProt Q06546 1-454).
T3 sequence: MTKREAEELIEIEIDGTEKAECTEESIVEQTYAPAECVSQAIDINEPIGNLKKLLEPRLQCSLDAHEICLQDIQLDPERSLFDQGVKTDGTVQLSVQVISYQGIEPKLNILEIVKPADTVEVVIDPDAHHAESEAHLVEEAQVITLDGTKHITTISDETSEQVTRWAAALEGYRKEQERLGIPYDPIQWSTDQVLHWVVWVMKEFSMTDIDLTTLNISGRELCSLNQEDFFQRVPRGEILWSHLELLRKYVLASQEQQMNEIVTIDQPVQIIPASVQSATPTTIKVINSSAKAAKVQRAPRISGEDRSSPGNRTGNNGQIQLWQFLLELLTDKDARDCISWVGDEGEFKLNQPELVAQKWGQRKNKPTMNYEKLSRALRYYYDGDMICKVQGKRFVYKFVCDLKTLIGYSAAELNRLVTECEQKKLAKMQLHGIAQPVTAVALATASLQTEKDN
The method in brief: as §1

The next assay has as its target T4, ERG (Homo sapiens, UniProt P11308 1-479).
T4 sequence: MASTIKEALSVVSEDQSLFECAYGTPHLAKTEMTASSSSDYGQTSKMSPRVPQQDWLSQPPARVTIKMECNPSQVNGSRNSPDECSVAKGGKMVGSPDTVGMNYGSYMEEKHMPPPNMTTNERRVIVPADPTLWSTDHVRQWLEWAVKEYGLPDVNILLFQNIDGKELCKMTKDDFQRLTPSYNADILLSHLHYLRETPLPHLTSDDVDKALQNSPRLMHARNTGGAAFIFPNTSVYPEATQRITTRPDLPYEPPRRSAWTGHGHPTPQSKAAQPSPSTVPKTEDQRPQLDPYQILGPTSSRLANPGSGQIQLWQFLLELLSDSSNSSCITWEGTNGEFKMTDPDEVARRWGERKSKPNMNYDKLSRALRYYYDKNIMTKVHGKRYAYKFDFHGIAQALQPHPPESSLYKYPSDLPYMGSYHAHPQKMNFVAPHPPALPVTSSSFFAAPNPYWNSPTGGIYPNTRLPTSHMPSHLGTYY
The method in brief:
as §1

A further assay deals with ELF1 (Homo sapiens, UniProt P32519 1-619). A digest of the protocol:
as §1

A further assay has as its target T5, EHF (Homo sapiens, UniProt Q9NZC4 1-300).
T5 sequence: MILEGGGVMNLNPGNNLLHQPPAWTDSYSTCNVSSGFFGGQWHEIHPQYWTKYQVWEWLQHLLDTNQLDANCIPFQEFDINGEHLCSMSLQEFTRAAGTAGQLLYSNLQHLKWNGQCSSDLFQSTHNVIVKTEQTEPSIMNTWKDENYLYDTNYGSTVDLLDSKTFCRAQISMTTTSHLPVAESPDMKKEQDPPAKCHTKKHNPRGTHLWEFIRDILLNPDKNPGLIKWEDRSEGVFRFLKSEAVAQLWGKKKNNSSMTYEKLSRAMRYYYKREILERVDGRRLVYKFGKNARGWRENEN
The method in brief:
as §1

The next assay addresses SPI1 (Homo sapiens, UniProt P17947 1-270). A digest of the protocol: as §1
The target of another assay is SPIB (Homo sapiens, UniProt Q01892 1-262). A digest of the protocol:
as §1

The next assay deals with T6, ELK3 (Homo sapiens, UniProt P41970 1-407).
T6 sequence: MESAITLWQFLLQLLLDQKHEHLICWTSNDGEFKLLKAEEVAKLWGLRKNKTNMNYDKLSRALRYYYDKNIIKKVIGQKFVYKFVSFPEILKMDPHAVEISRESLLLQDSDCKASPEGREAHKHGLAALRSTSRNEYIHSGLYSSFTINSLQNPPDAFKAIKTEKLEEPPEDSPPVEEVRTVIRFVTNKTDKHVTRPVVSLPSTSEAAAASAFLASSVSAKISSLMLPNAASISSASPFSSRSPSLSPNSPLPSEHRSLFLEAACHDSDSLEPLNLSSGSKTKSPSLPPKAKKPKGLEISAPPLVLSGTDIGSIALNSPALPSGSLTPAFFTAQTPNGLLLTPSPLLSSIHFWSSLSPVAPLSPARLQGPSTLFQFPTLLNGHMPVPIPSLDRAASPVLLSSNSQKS
The method in brief: as §1

In the next assay the target is T7, FEV (Homo sapiens, UniProt Q99581 1-238).
T7 sequence: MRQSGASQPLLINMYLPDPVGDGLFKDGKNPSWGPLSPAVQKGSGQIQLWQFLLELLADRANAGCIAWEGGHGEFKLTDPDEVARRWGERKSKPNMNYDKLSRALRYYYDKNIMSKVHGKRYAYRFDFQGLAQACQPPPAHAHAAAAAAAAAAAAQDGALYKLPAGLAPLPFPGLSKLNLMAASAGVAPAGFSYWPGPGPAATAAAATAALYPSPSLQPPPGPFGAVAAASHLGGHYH
The method in brief:
as §1

A further assay has as its target ETV5 (Homo sapiens, UniProt P41161 1-510). A digest of the protocol:
as §1

Another assay has as its target T8, SPIC (Homo sapiens, UniProt Q8N5J4 1-248).
T8 sequence: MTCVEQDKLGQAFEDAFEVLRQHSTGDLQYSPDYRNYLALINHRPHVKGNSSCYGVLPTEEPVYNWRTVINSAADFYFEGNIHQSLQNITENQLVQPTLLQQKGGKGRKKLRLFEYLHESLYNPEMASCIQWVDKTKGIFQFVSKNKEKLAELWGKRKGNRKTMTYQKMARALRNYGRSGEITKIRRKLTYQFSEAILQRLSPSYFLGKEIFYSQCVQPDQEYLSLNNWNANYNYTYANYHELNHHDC
A digest of the protocol: as §1

Another assay has as its target ELF4 (Homo sapiens, UniProt Q99607 1-663). A digest of the protocol:
as §1

Another assay has as its target T9, ELK4 (Homo sapiens, UniProt P28324-2 1-405).
T9 sequence: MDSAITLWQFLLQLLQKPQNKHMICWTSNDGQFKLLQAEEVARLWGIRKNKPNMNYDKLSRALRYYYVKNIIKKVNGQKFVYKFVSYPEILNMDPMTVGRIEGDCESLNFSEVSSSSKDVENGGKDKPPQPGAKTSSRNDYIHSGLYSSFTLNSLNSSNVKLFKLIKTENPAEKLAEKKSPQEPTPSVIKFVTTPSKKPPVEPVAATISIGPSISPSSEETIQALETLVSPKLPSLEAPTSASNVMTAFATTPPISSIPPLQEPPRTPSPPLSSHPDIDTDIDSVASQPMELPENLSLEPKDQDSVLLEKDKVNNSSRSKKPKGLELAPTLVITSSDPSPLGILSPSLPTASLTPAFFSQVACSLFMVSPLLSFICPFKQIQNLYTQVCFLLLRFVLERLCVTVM
A digest of the protocol: as §1

The next assay has as its target T10, ETV2 (Homo sapiens, UniProt O00321 1-342).
T10 sequence: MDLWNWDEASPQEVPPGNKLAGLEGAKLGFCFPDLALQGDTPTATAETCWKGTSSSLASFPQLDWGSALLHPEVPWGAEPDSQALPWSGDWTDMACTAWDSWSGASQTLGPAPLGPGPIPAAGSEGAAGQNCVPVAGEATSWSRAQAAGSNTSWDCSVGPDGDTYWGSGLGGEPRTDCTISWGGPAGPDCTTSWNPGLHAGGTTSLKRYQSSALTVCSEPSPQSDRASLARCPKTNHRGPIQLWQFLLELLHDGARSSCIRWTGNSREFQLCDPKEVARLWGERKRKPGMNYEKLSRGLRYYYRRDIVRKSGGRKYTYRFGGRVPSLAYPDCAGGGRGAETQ
The method in brief: as §1

The target of another assay is T11, ELF3 (Homo sapiens, UniProt P78545 1-371).
T11 sequence: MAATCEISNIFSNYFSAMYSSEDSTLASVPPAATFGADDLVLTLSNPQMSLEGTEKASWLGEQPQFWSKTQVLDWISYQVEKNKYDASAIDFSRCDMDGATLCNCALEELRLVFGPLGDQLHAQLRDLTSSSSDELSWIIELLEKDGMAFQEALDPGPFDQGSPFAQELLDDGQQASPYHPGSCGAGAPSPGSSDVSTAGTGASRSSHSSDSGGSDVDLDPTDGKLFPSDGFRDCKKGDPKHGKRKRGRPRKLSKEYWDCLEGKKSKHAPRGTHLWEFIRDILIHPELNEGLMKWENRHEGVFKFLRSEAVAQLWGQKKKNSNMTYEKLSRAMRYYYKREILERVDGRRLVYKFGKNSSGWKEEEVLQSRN
The method in brief:
as §1

The next assay has as its target ETV1 (Homo sapiens, UniProt P50549 1-477). A digest of the protocol:
as §1

ELF1, sequence (P32519 whole entry): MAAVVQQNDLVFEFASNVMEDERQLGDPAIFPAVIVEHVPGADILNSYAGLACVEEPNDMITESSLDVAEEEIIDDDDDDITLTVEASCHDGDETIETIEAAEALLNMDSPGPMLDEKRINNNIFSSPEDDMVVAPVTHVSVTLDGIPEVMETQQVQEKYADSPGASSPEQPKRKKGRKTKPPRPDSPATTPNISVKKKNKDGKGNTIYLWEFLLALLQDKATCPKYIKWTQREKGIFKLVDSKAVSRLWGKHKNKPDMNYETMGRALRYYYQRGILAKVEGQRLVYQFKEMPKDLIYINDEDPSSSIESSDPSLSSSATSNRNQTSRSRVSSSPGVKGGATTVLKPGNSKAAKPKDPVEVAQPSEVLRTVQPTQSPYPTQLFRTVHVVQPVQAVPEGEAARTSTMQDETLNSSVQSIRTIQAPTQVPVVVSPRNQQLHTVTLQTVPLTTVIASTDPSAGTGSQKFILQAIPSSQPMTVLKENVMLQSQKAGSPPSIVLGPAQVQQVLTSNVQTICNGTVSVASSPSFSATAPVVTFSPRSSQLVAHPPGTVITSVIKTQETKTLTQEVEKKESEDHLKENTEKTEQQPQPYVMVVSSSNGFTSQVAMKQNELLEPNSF
ELF4, sequence (Q99607 whole entry): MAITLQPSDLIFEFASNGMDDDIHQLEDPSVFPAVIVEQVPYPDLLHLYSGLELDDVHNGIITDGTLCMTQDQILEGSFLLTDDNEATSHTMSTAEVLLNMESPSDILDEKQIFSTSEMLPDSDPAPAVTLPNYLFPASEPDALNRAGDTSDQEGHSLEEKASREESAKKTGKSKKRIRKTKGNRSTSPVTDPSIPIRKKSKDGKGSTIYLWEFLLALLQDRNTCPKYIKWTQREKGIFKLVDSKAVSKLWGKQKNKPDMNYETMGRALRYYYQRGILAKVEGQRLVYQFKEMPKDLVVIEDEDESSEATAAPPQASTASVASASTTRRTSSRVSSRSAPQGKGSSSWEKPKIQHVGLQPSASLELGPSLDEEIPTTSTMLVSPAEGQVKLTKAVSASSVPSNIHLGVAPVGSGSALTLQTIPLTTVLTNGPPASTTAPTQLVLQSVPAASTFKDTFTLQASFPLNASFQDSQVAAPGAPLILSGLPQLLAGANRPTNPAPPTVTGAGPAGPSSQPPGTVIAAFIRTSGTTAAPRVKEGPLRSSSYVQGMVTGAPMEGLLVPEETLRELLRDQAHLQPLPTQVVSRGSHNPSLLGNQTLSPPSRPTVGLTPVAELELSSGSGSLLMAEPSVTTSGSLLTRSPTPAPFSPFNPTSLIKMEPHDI
ETV1, sequence (P50549 whole entry): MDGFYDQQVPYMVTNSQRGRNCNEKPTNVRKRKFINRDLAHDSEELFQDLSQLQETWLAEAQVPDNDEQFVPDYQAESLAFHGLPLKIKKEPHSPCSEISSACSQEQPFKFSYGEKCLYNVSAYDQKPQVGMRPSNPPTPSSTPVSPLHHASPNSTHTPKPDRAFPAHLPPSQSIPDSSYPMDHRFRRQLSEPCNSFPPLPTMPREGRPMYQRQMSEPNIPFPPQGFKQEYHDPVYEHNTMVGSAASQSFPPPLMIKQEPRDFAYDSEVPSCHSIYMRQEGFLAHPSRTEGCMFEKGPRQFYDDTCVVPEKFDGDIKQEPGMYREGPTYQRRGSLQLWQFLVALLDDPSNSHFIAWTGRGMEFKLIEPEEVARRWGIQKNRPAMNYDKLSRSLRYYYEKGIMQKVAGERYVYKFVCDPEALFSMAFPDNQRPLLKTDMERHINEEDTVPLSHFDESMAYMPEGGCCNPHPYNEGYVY
ETV5, sequence (P41161 whole entry): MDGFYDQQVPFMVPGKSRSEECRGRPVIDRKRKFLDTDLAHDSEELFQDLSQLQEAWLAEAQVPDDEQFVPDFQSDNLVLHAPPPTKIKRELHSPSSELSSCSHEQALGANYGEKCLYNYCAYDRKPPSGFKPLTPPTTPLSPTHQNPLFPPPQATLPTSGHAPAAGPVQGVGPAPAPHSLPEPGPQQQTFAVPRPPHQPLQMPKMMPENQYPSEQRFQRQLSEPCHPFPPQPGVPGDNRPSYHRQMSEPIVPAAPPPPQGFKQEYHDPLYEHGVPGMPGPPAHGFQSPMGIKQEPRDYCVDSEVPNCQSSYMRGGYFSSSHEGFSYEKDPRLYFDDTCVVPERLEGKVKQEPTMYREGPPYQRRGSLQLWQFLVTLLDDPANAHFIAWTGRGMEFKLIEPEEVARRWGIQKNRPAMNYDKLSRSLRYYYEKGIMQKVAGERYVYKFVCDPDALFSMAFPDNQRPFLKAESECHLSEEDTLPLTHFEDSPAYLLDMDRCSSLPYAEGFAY
SPIB, sequence (Q01892 whole entry): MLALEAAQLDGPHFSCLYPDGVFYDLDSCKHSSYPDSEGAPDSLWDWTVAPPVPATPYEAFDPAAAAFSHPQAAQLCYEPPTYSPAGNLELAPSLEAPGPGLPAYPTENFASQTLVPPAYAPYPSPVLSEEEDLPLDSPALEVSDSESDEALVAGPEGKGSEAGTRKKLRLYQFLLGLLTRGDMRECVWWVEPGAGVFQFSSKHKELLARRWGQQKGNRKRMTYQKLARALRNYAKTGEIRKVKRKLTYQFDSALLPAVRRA

With TGTGAC, the binding signal was 1.05 fold enrichment (6-mer frequency, TF over GST control) in the assay with FLI1; 1.09 fold enrichment (6-mer frequency, TF over GST control) in the assay with ELK1; 1.15 fold enrichment (6-mer frequency, TF over GST control) in the assay with GABPA; 1.08 fold enrichment (6-mer frequency, TF over GST control) with ERG; 1.16 fold enrichment (6-mer frequency, TF over GST control) with ELF1; 1.01 fold enrichment (6-mer frequency, TF over GST control) in the assay with EHF. Also, the binding signal in the assay with SPI1 was 1.17 fold enrichment (6-mer frequency, TF over GST control); with SPIB it was 1.22 fold enrichment (6-mer frequency, TF over GST control); with ELK3 it was 1.1 fold enrichment (6-mer frequency, TF over GST control); with FEV, 1.14 fold enrichment (6-mer frequency, TF over GST control); with ETV5, 1.15 fold enrichment (6-mer frequency, TF over GST control); in the assay with SPIC, 1.14 fold enrichment (6-mer frequency, TF over GST control). Besides, the binding signal with ELF4 is 1.19 fold enrichment (6-mer frequency, TF over GST control); with ELK4, 1.2 fold enrichment (6-mer frequency, TF over GST control); with ETV2 it was 1.09 fold enrichment (6-mer frequency, TF over GST control); with ELF3, 1.16 fold enrichment (6-mer frequency, TF over GST control); with ETV1, 1.04 fold enrichment (6-mer frequency, TF over GST control).
